# TRHR agonist – activates the human TRH receptor | P34981 | TRHR cells, calcium flux fluo-8, FDSS agonist mode | activation, % at 2 µM | actives 0.18% (n = 360,000) | AID 493084
# Target sequence (P34981 whole entry, looked up): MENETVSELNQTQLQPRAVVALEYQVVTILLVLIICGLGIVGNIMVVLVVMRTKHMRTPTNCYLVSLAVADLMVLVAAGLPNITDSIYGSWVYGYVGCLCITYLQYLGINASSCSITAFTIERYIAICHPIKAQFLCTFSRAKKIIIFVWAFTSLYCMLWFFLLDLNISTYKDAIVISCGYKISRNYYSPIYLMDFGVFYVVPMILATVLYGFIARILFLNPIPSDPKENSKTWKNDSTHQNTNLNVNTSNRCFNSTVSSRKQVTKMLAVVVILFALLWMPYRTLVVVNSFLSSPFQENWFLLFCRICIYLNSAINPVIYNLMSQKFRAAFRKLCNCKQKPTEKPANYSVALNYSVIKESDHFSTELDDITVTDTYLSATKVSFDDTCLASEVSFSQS
#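 TRHR-expressing cells loaded with fluo-8 calcium dye; 23 nL library compound pin-transferred, kinetic FDSS fluorescence (Ex 480/Em 530) recorded about 180 s for agonist-induced calcium release, before a 10 nM TRH EC20 addition for potentiator mode.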
# TRHR enhancer – allosterically enhances the human TRH receptor | P34981 | TRHR cells, fluo-8 calcium fluorescence, EC20 TRH enhancement | enhancement, % at 2 µM | actives 0.66% (n = 360,000); in the data active = enhancement above about 30%
#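 Enhancer read-out: after compound pinning and an initial kinetic agonist-mode read, an EC20 of TRH (10 nM final) was injected and fluo-8 calcium signal (Ex 480/Em 530) followed at 1 s/cycle for 100 cycles in TRHR-expressing cells.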
# D1 ag – human D1 receptor agonism | HEK293 T-REx D1 cells, calcium flux, agonist mode | actives 1% (n = 360,000) | activation, % at 2 µM | P21728
#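 Agonism was scored from calcium flux recorded over 180 s (1 read/s) after pintool compound addition, following a 10-cycle baseline. Cells were inducible force-coupled HEK293 TREx D1, plated overnight at 30 C and loaded with no-wash calcium dye.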
# D1 PAM – human D1 dopamine receptor positive modulation; AID 504651; actives 0.036% (n = 360,000); HEK293 TREx D1 cells, calcium flux, dopamine EC20 potentiation; P21728; potentiation, % at 10 µM; in the data active = potentiation above about 30%
# D1 antagonist – human D1 dopamine receptor antagonism | activity change, negative = inhibition, % at 10 µM | P21728 | HEK293 TREx D1 cells, calcium flux, dopamine EC80; hits give low values | actives 3.2% (n = 360,000); in the data active = activity change below about -30%
#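 Calcium flux readout: force-coupled, inducible Hek293 Trex D1 line, cells induced overnight at 30 C with tetracycline, dye-loaded 30–90 min at RT. Antagonism scored against EC80 dopamine challenge given 180 s after compound.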
# A number is an active result; n = inactive; x = no result given. Most compounds without a hit are left out; they make up all but 4.7% or so of the library. Rule as the data show it, unless noted: active = activation above about 30%; inactive = the rest.
SMILES,TRHR agonist,TRHR enhancer,D1 ag,D1 PAM,D1 antagonist
Cc1ccc(C)c(Nc2ncnc3c2cnn3-c2ccc(F)cc2)c1,n,n,n,n,n
CC1=[N+](C)c2ccc3ccccc3c2C1(C)C,n,35,n,n,n
CC(=O)c1cc2c(ccc3ccccc32)oc1=O,n,n,n,n,n
COC(=O)c1cc(OC)c(OC)cc1NC(=S)N1CCN(Cc2ccccc2)CC1,n,n,n,n,-32
COc1cccc(NC(=O)C(=O)NCC(c2cccnc2)N2CCN(c3ccccc3)CC2)c1 (stereo not given),n,n,n,n,n
CC(C)Oc1ccc(CNC(=O)CCCn2c(=O)c3cccn3c3cccnc32)cc1,n,n,n,n,n
COc1ccccc1NC(=O)c1ccc(-c2nc(COc3ccc(C)cc3)c(C)o2)cc1,n,n,n,n,n
Cc1cc(C(=O)NCc2ccccc2C)c2c(C)nn(-c3cccc(F)c3)c2n1,n,n,n,n,-46.1
CCCN1CN=C(Nc2nc3ccccc3o2)NC1,n,n,n,n,n
CC1CCN(CC(O)COC2CCC(C(C)(C)C)CC2)CC1 (stereo not given),n,n,n,n,n
CC(C)(C)C1CCc2c(sc(NC(=O)C3CC=CCC3C(=O)O)c2C#N)C1 (stereo not given),n,n,n,n,-39.6
Cc1cc(C)nc(N/N=C/C2=C(N3CCOCC3)C(=C/c3ccccc3)/CC2)n1,n,n,n,n,-44.6
Cc1ccc(C(=O)C(C)OC(=O)CCN=C2NS(=O)(=O)c3ccccc32)cc1 (stereo not given),n,n,n,n,-39
Cc1cc2n(n1)C(c1sccc1C)Nc1c(C)cccc1-2 (stereo not given),n,n,n,n,n
CCn1c(C(=O)NCc2ccc(F)cc2)cc2oc3ccccc3c21,n,n,n,n,n
CCc1c(C)nc2nncn2c1NCc1ccc(Cl)cc1,n,n,n,n,n
CC(=O)Nc1ccc(NC(=O)CSc2nnc(NC(=O)Cc3ccc(F)cc3)s2)cc1,n,n,n,n,-53
Cc1ccc(Cl)cc1N1CCN(c2ncnc3onc(-c4ccc(F)cc4)c23)CC1,n,n,n,n,-35.8
CCOCc1c(C(=O)OCC(=O)Nc2ccccc2C(N)=O)oc2ccccc12,n,n,n,n,n
NNC(=O)COc1ccc(-c2n[nH]c(C(F)(F)F)c2-c2ccc(Br)cc2)c(O)c1,n,n,38.9,n,-37.3
Cc1n[nH]c(=O)c2c1nnn2Cc1ccccc1Cl,n,n,n,n,-51
O=c1c(/C=C(\O)c2ccc(F)cc2)nc2ccccc2n1-c1ccccc1,76,n,159,n,n
COC(=O)CCCC(=O)N1CCCC(C(=O)c2ccccc2SC)C1 (stereo not given),n,n,n,n,n
CCCN(Cc1cccs1)C(=O)Nc1ccc(F)c(Cl)c1,n,n,n,n,n
CCOc1ccc(NC(=O)C2CCCN(c3nn4cc(-c5ccc(OC)cc5)nc4s3)C2)cc1 (stereo not given),n,n,n,n,n
SMILES,TRHR agonist,TRHR enhancer,D1 ag,D1 PAM,D1 antagonist
COc1ccc(C(=O)N[C@H](C(=O)NCC2CCCCC2)C(C)C)cc1,n,n,159.8,n,n
Cc1ccc(NC(=S)NC2CC3CCCC(C2)N3Cc2ccco2)cc1 (stereo not given),n,n,41.2,n,-65.4
CC(C)c1ccc(Nc2c(-c3ccc(N4CCOCC4)cc3)nc3ncccn23)cc1,n,n,n,n,n
CCOc1ccc(S(=O)(=O)N(CCO)CCO)cc1-c1nc2c(C(C)(C)C)nn(C)c2c(=O)[nH]1,n,n,n,30,n
Cc1ccc(Cc2nc3ccccc3nc2SCC(=O)N2CCCCC2C)cc1 (stereo not given),n,n,n,n,n
FC(F)(F)C(F)(F)C(F)(F)c1nnc2ccc(N3CCOCC3)nn12,n,n,n,n,-73.3
O=C(NCCCN1CCN(c2cccc(Cl)c2)CC1)c1ccc2nc(Cc3ccccc3)oc2c1,n,n,n,n,-33
COc1cccc(OCCNCc2ccccc2)c1,n,n,n,33.6,n
CCOC(=O)c1c(C)[nH]c(CCC(=O)NCCCN2CCN(c3ccc(F)cc3)CC2)c1C,n,n,n,n,-37.4
Cc1nc(N2CCN(Cc3ccc4c(c3)OCO4)CC2)nc2c1C(=O)CC(c1ccco1)C2 (stereo not given),n,n,n,n,n
COc1ccc([C@H]2CC(=O)C=C(c3ccc(O)cc3)C2)cc1OC,n,n,n,n,-86.0

# Screening results: PubChem, National Center for Advancing Translational Sciences (NCATS)
